This is an account of results in PubChem BioAssay (NCI).

Compounds without any hit were thinned out: in the full panel of roughly 79,000, 15% have a hit. A number with no mark means an inactive call. Active and inactive are the calls of the source. No stated cut-off is given here; in the data, active means growth inhibition above about 70%; inactive means the rest.

This assay is described as follows: NCI Yeast Anticancer Drug Screen. Data for the mlh1 rad18 strain (AID 175). Conditions: S. cerevisiae mlh1 rad18 strain growth inhibition; at 50.0 µM (retest, dose inferred, filed as 5.0); active compounds read high. The method, boiled down:
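Compound-treated yeast growth, normalised to vehicle controls. Strain bears defined DNA repair mutations.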
Consider `Cc1cccc(NC(=O)CCc2ccc(Cl)cc2)n1`, for which the growth inhibition is -7%.

`O=C(NNc1nc(-c2ccccc2)cs1)C(F)(F)F`: the growth inhibition was 94% (active).

Consider `COc1ccc(C(=O)C(c2ccc(OC)cc2)C2(O)C(=O)Nc3c(Cl)cc(Cl)cc32)cc1` (centres undefined), for which the growth inhibition is -18%.

For `CC(=O)NNc1nc(C)c(C(=O)NNC(=O)C(=O)Nc2ccc(Cl)c([N+](=O)[O-])c2)s1`, the growth inhibition was 20%.

As for `COc1ccc(Cc2cncc3c(O)c(OC)ccc23)cc1O`, the growth inhibition was 49%.

On to `Nc1ccccc1N=Nc1c(S(=O)(=O)O)cc2cc(S(=O)(=O)O)cc(O)c2c1O`, for which the growth inhibition was 7%.

Take `CCN(CC)c1c(C(=O)/C=C/c2ccc(OC)cc2)c(-c2ccccc2)nn(C)c1=O`: the growth inhibition was 8%.

For the molecule `O=C(O)/C=C/c1ccc(Cl)c(Cl)c1`, the growth inhibition was 90% (active).

For the molecule `CCC12C=CCN3CC[C@@]4(c5cc([C@@]6(C(=O)OC)C[C@@H]7CN(CCc8c6[nH]c6ccccc86)C[C@](O)(CC)C7)c(OC)cc5N(C)[C@H]4[C@@](O)(C(=O)OC)[C@@H]1OC(=O)CCCCCCCCCCCN1C(=O)C=CC1=O)[C@H]32` (some centres undefined), the growth inhibition is 98% (active).

With `Cc1cc(C)c(Cc2cc(C(C)(C)C)cc(C)c2O)cc1Cc1cc(C(C)(C)C)cc(C)c1O`, the growth inhibition is 33%.

With `COC(=O)C(=O)/C=C(/O)c1ccc(OC)cc1`, the growth inhibition is 38%.

For `Oc1ccc2c(c1)OCC1c3ccccc3OC21` (centres undefined), the growth inhibition was 88% (active).

For the molecule `Cc1cc(N2C(=O)CCSC2=S)c([N+](=O)[O-])cc1C`, the growth inhibition is 99% (active).

With `CCCCCCC(C)S(=O)(=O)c1ccc(C)cc1` (centres undefined), the growth inhibition was 47%.

In the case of `S=c1sc2c(s1)SCCOCCOCCOCCS2`, the growth inhibition is -13%.

As for `N#Cc1cn(-c2c3ccccc3nc3ccccc23)c(=O)[nH]c1=O`, the growth inhibition was 77% (active).

Turning to `O=C1C=C(c2ccccc2)O/C1=C\C(=O)c1ccc(Cl)cc1`, the growth inhibition was 44%.

On to `O=c1[nH]c2cc(Cl)ccc2nc1/C=C(\O)c1ccc(N2CCN(c3ccc(/C(O)=C/c4nc5ccc(Cl)cc5[nH]c4=O)cc3)CC2)cc1`, for which the growth inhibition was -7%.

For `O=C1Oc2ccccc2C(=O)/C1=C/N1C(=O)/C(=C/c2ccccc2)NC1=S`, the growth inhibition was 40%.

As for `CN(C)/C=C(\C(=O)c1ccccc1)n1nc(-c2ccccc2)cc1-c1ccccc1`, the growth inhibition was 54%.

For `O=C1C(=O)c2ccccc2C(O)=C1Sc1ccccc1`, the growth inhibition is 93% (active).

On to `O=C(c1c(F)c(F)c(F)c(F)c1F)n1c(=S)n(C(=O)c2c(F)c(F)c(F)c(F)c2F)c2ccccc21`, for which the growth inhibition was 95% (active).

Consider `CCCCNCCC1(c2ccccc2)C(=O)Oc2ccccc21` (centres undefined), for which the growth inhibition was 10%.

Take `COc1cc(/C=C/c2cc[n+](C)cc2)ccc1O`: the growth inhibition is -10%.

Turning to `c1ccc(-c2ccc(-c3ccc(C4=NCCN4)cc3)o2)cc1`, the growth inhibition was 95% (active).

Take `CCCCCCCCCCCCCCNC(=O)C[N+](C)(C)Cc1ccccc1`: the growth inhibition was 99% (active).

For `NC(CSSCC(N)C(=O)Nc1ccc2ccccc2c1)C(=O)Nc1ccc2ccccc2c1` (centres undefined), the growth inhibition is 99% (active).

For the molecule `O=C(OCc1ccccc1)C(O)c1ccccc1` (centres undefined), the growth inhibition was 10%.

In the case of `CC(=O)CC1(O)C(=O)Nc2ccc(Br)cc21` (centres undefined), the growth inhibition is -8%.

In the case of `S=C(S)NCCN1CCNCC1`, the growth inhibition is -1%.

Take `CCCCCCCC(=O)N1CCCCC1CC` (centres undefined): the growth inhibition is -64%.

In the case of `O=C1CCCC1C(=O)OC1CCCC1` (centres undefined), the growth inhibition was 0%.

As to `CCN1CCC(O)(/C=C/c2cccc(C)c2)C(C(=O)/C=C/c2cccc(C)c2)C1` (centres undefined), the growth inhibition is 98% (active).

As for `O=C(SCCCc1ccccc1)c1cc([N+](=O)[O-])cc([N+](=O)[O-])c1`, the growth inhibition was 94% (active).

Consider `O=C1C(=O)C2CC3(CC1N2Cc1ccccc1)OCCO3`, for which the growth inhibition was 94% (active).

With `CNc1cc(SC)nc(N)n1`, the growth inhibition is -4%.

As for `Clc1ccc(Cl)c(SCCCN2CCNCC2)c1`, the growth inhibition is 43%.

Turning to `CC(C)C(Cl)CC/C(CBr)=C(\Cl)CCl` (centres undefined), the growth inhibition was 97% (active).

With `O=C(O)CNc1ccc2c(c1)Cc1cc(Br)ccc1-2`, the growth inhibition is 96% (active).
